The text below walks through data of ChEMBL document CHEMBL2218924, “A broad activity screen in support of a chemogenomic map for kinase signalling research and drug discovery” (Biochem J, 2013).

As usually defined, the residual activity is the signal under treatment as a percentage of the control signal.

Assay [1] has as its target Protein kinase C alpha type (Homo sapiens) (UniProt P17252). The note with it: at 1 µM.
The target is the same in assay [2]. To be noted: at 10 µM.
Assay [3] has as its target Protein kinase C beta type (Homo sapiens) (UniProt P05771). To be noted: at 1 µM.
Assay [4] has the same target. To be noted: at 10 µM.
Assay [5] has the same target. To be noted: at 1 µM. The source holds these as a separate data set.
Assay [6] shares this target. The note with it: at 10 µM. This is another data set of the same source.
The target in assay [7] is Protein kinase C gamma type (Homo sapiens) (UniProt P05129). To be noted: at 1 µM.
Assay [8] has the same target. The note with it: at 10 µM.
The target in assay [9] is Protein kinase C delta type (Homo sapiens) (UniProt Q05655). To be noted: at 1 µM.
Assay [10] has the same target. To be noted: at 10 µM.
The target of assay [11] is T1, Protein kinase C epsilon type (Homo sapiens) (UniProt Q02156).
T1 sequence (whole entry): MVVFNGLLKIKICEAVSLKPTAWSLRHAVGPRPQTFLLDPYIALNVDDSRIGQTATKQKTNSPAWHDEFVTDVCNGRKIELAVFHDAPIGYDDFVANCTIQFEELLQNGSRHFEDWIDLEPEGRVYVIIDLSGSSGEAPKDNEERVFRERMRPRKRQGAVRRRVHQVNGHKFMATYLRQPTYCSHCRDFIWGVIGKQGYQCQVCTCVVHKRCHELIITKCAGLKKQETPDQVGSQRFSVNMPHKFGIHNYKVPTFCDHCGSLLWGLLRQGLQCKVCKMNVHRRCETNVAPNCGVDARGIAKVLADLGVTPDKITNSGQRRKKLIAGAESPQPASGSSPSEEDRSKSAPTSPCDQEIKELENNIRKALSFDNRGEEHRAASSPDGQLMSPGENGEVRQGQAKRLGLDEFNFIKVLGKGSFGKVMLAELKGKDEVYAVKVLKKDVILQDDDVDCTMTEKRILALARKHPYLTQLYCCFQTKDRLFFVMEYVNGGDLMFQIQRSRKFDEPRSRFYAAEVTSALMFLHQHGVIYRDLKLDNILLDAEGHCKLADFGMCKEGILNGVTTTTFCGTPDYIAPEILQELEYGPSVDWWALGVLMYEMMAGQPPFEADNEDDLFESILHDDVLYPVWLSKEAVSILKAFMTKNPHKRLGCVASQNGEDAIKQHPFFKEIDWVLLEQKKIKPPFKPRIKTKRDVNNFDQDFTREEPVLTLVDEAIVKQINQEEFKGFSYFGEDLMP
The note with it: at 1 µM.

Assay [12] concerns the target T1, Protein kinase C epsilon type (Homo sapiens). The note with it: at 10 µM.

Chain of Protein kinase C delta type (Homo sapiens) (Q05655 whole entry, looked up): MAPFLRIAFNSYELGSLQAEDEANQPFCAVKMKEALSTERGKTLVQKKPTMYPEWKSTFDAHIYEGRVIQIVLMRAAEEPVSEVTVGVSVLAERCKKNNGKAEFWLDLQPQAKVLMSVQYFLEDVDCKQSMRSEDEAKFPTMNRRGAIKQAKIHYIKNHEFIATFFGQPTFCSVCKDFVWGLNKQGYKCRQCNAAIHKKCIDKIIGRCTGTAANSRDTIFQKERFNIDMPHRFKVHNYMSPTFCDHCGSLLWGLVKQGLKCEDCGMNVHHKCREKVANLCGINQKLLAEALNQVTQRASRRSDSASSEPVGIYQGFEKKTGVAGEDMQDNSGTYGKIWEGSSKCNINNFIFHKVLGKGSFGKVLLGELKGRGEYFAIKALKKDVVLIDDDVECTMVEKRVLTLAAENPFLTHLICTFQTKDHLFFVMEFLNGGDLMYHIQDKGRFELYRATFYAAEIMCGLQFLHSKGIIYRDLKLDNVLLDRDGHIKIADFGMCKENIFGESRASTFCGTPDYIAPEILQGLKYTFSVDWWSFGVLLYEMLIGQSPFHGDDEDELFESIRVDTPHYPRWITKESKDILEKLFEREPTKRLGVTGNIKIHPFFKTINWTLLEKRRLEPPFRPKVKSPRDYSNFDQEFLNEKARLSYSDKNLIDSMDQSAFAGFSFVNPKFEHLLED
Chain of Protein kinase C beta type (Homo sapiens) (P05771 2-671 limits assumed): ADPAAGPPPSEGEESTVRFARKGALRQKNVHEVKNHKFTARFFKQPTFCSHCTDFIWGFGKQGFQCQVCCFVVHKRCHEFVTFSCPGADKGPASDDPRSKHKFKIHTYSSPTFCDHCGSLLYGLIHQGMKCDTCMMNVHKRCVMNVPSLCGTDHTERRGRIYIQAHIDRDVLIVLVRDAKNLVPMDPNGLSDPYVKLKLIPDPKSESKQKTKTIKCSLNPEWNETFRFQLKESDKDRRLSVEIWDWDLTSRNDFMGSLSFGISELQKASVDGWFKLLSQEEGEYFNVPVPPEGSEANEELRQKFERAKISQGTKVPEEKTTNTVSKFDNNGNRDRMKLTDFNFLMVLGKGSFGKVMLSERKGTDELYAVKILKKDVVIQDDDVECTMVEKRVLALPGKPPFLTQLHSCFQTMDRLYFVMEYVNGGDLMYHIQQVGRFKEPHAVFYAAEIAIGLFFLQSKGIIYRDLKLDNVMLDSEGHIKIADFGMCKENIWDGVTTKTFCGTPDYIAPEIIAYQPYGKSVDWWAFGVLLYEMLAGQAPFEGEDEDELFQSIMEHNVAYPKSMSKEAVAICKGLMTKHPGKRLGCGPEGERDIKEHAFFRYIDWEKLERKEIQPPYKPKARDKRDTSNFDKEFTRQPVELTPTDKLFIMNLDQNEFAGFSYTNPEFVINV

As to `COc1ccc(CNc2nc(N(CCO)CCO)nc3c2ncn3C(C)C)cc1`, the residual activity came to 34% in assay [1]; 13% in assay [2]; 87% in [3]; 86% in assay [4]; 87% in [5]; 79% in assay [6]. Besides, the residual activity in assay [7] is 97%; in assay [8], 86%; in assay [9], 60%; in [10] it was 27%; in assay [11], 115%; in [12], 105%.

For `Ic1cccc(CSc2nnc(-c3ccncc3)o2)c1`, the residual activity in assay [1] was 96%; in assay [2], 95%; in [3], 107%; in assay [4] it was 102%; in assay [5], 95%; in [6], 92%. Besides, the residual activity stood at 97% in assay [7]; 104% in [8]; 100% in assay [9]; 101% in assay [10]; 88% in assay [11]; 88% in assay [12].

In the case of `Cc1nc2cc3nc(-c4cccs4)cnc3cc2n1C`, the residual activity was determined as 111% in [1]; 96% in assay [2]; 107% in [3]; 105% in [4]; 99% in [5]; 99% in [6]. The residual activity in assay [7] is 110%; in assay [8], 104%; in [9], 98%; in assay [10], 106%; in assay [11] it was 104%; in assay [12], 89%.

Turning to `CC(=O)O/N=C1\C(=C2\C(=O)Nc3cc(Br)ccc32)Nc2ccccc21`, the residual activity in assay [1] was found to be 105%; in assay [2], 101%; in assay [3] it was 122%; in assay [4], 122%; in assay [5], 105%; in assay [6], 94%. Besides, the residual activity worked out at 97% in assay [7]; 109% in assay [8]; 98% in [9]; 108% in assay [10]; 107% in [11]; 93% in assay [12].

On to `COc1cc2ncc(-c3ccccc3)nc2cc1OC`, for which the residual activity in [3] amounted to 131%; in [4], 124%; in assay [5], 97%; in assay [6] it was 96%.

With `N#CCCc1ccc2c(c1)-c1[nH]c3ccc([N+](=O)[O-])cc3c1CC(=O)N2`, the results for the residual activity in assay [9] and in [10] were 68% and 57%, respectively.

As to `Cc1cc2ncc(-c3ccccc3)nc2cc1C`, the residual activity was found to be 106% in [1]; 109% in assay [2]; 125% in assay [3]; 131% in assay [4]; 100% in assay [5]; 107% in [6]. The residual activity in assay [7] is 106%; in assay [8], 105%; in assay [9], 103%; in [10], 85%; in assay [12] it was 100%.

Regarding `CN(C)c1ccc(/C=C2\C(=O)Nc3ccccc32)cc1`, the residual activity is 103% in [1]; 101% in [2]; 114% in [3]; 112% in assay [4]; 94% in [5]; 98% in assay [6]. For the same molecule, the residual activity is 113% in assay [7]; 102% in assay [8]; 88% in assay [9]; 101% in assay [10]; 120% in assay [11]; 121% in assay [12].

On to `CO[C@H]1[C@@H](OC)C[C@H](C)[C@@H](OC)C2=CC(=O)C=C(NC(=O)/C(C)=C/C=C/[C@H](OC)[C@@H](OC(N)=O)/C(C)=C/[C@@H]1C)C2=O`, for which the residual activity in assay [1] came to 110%; in [2], 107%; in assay [3] it was 106%; in assay [4], 121%; in assay [5], 92%; in assay [6], 97%. In addition, the residual activity is 111% in [7]; 99% in assay [8]; 107% in assay [9]; 107% in assay [10]; 100% in assay [11]; 102% in assay [12].

Consider `Oc1ccc(Nc2nc(-c3ccc(Cl)cc3)cs2)cc1`, for which the residual activity amounted to 110% in assay [1]; 101% in assay [2]; 112% in assay [4]; 121% in assay [5]; 101% in [6]; 102% in [7]. In addition, the residual activity in [8] stood at 105%; in [9] it was 105%; in [10], 110%; in [11], 115%; in assay [12] it was 112%.

Turning to `CO[C@@H]1[C@H](N(C)C(=O)c2ccccc2)C[C@H]2O[C@]1(C)n1c3ccccc3c3c4c(c5c6ccccc6n2c5c31)C(=O)NC4`, the residual activity came out at 36% in assay [1]; 14% in assay [2]; 66% in assay [3]; 14% in assay [4]; 61% in [5]; 45% in assay [6]. For the same molecule, the residual activity in assay [7] worked out at 15%; in assay [8], 6%; in assay [9] it was 21%; in assay [10] it was 9%; in assay [11], 42%; in assay [12] it was 14%.

On to `CCN(CC)C(=O)c1ccc(Nc2nc(OCC3CCCCC3)c3nc[nH]c3n2)cc1`, for which the residual activity in [1] was 95%; in [2], 58%; in assay [7], 46%; in assay [8] it was 13%; in assay [9], 78%; in assay [10] it was 26%. Moreover, the residual activity in assay [11] was found to be 80%; in [12], 69%.

For `CN(C)CCCn1cc(C2=C(c3c[nH]c4ccccc34)C(=O)NC2=O)c2ccccc21`, the residual activity is 9% in assay [5], 2% in [6], 2% in [9] and -1% in [10].

In the case of `O=C(Nc1cccc(Nc2nccc(Nc3cccc(C(F)(F)F)c3)n2)c1)C1CC1`, the residual activity in assay [1] was determined as 95%; in assay [2] it was 66%; in [3], 110%; in assay [4], 107%; in [5], 99%; in assay [6] it was 102%. Besides, the residual activity amounted to 98% in assay [7]; 90% in assay [8]; 100% in assay [9]; 106% in [10]; 95% in assay [11]; 80% in assay [12].

On to `Cc1cccc(-c2[nH]c(C(C)(C)C)nc2-c2ccc3c(c2)OCO3)n1`, for which the residual activity in [9] amounted to 98%; in assay [10], 101%; in [11], 80%; in assay [12] it was 91%.

Regarding `O=C1Nc2ccccc2/C1=C1/Nc2ccccc2/C1=N\OCCC(O)CO` (configuration not stated), the residual activity in [1] was found to be 96%; in [2] it was 65%; in assay [3] it was 108%; in assay [5], 97%; in [6], 99%; in assay [7] it was 81%. Moreover, the residual activity is 74% in assay [8], 95% in [11] and 82% in assay [12].

Turning to `COc1cc2ncnc(N3CCN(C(=O)Nc4ccc(Oc5ccccc5)cc4)CC3)c2cc1OC`, the residual activity in assay [1] came to 99%; in assay [2], 103%; in assay [3] it was 106%; in assay [4], 97%; in [5], 101%; in assay [6] it was 102%. The residual activity in assay [7] was 103%; in assay [8], 107%; in [9], 101%; in [10] it was 110%; in [11] it was 96%; in assay [12] it was 90%.

On to `Cc1cc(Nc2nc(-c3ccccc3)nc3ccccc23)n[nH]1`, for which the residual activity came out at 63% in assay [2], 109% in [3], 106% in assay [5] and 51% in [8].

With `O=C1c2ccccc2-[n+]2ccc3c([nH]c4ccccc43)c21`, the residual activity in assay [1] stood at 106%; in assay [2] it was 98%; in [3], 102%; in assay [4], 97%; in assay [5], 93%; in assay [6], 88%. The residual activity in [7] came to 97%; in assay [9], 101%; in assay [10], 104%; in assay [11], 93%; in assay [12] it was 94%.

In the case of `c1ccc(-c2n[nH]cc2-c2ccnc3ccccc23)nc1`, the residual activity is 101% in [5]; 94% in [6]; 94% in assay [9]; 92% in assay [10]; 74% in assay [11]; 89% in assay [12].
